Experimental data from ChEMBL document CHEMBL1157539, “Thousands of chemical starting points for antimalarial lead identification” (Nature, 2010).

tested on: Plasmodium falciparum; assay: GSK_TCMDC: Inhibition of Plasmodium falciparum 3D7 in whole red blood cells, using parasite LDH activity as an index of growth. Test compounds present at 2uM; assay type: functional

SMILES	Inhibition
CC(C)N1CCN(C(CN2CCN(CCCOc3cccc(-c4ccccc4)c3)CC2)c2ccc(F)cc2)CC1.Cl (stereo unspecified)	100%
Cn1cnc2c(SCc3ccc(OCc4ccccc4)cc3)ncnc21	95%
O=C(c1cccc(-c2cccc(-c3nc4cc(C(F)(F)F)ccc4[nH]3)c2)c1)N1CCCCC1CN1CCC(O)C1 (stereo unspecified)	91%
COc1ccc2nccc(N/N=C/c3cccc([N+](=O)[O-])c3)c2c1	100%

tested on: Plasmodium falciparum; assay: GSK_TCMDC: Inhibition of Plasmodium falciparum Dd2 in whole red blood cells, using parasite LDH activity as an index of growth. Test compounds present at 2uM; assay type: functional

SMILES	Inhibition
COc1ccc(-c2ccc(S(=O)(=O)Nc3cc4c(cc3OC(C)C)CCN(C)CC4)cc2)cc1.Cl	2%
CN(C(=O)Nc1ccc(C(F)(F)F)cc1)C1CCN(CCCCCNC(=O)/C=C/c2ccc(Cl)c(Cl)c2)CC1	38%
CN(C)c1ccc(-c2ccc(C(=O)NC3CCN(Cc4ccccc4F)CC3)s2)cc1.O=C(O)C(F)(F)F	19%
Cc1ccccc1C1CCN(c2ncc(C(=O)NC3CC3)cc2Cl)CC1.O=C(O)C(F)(F)F	96%
COc1cc2ccccc2cc1OCCCN1CCN(CC(c2ccc(F)cc2)N2CCN(C(C)C)CC2)CC1.Cl (stereo unspecified)	92%
COc1cc(F)c2ncc(F)c(CCN3C[C@H](CNCc4ccc5c(n4)NC(=O)CS5)[C@H](O)C3)c2c1.Cl	47%
CCCCOc1ccc(-n2c(Nc3ccccc3)nc3cc(S(N)(=O)=O)ccc32)cc1	72%
O=C(Nc1ccc(-c2cccc(-c3nc4cc(C(F)(F)F)ccc4[nH]3)c2)cc1)Nc1ccc(F)c(F)c1F	85%
CCS(=O)(=O)c1ccc(-c2cnc3[nH]cc(-c4ccc(N)cc4)c3c2)cc1	99%
CCC(C)(C)c1ccc(OCCCC(=O)Nc2ccc(Cl)c([N+](=O)[O-])c2)c(C(C)(C)CC)c1	88%
CC(C)(C)C1CC(=O)CC2C(=O)N(c3ccc(Br)cc3)C(=O)C21 (stereo unspecified)	7%
CC(=O)Nc1ccc(C(=O)Nc2cccc(-c3ccc(-c4nc5ccccc5[nH]4)s3)c2)cn1	91%
COc1ccc(CCNCCCCCCNCCCc2ccc(Cl)cc2)cc1OC.Cl	2%
Clc1ccc(Nc2nc3ccc(Cl)cc3nc2Nc2ccc(Cl)cc2)cc1	99%
Cc1cc2ccc(/C=C/C(=O)NC3CCC(CCN4CCc5ccc(C#N)cc5CC4)CC3)cc2[nH]1.Cl (stereo unspecified)	56%
O=C(Nc1cc(Cl)cc(Cl)c1)c1cc(Cl)c(=O)n(Cc2ccc(Cl)cc2)c1	57%

SMILES	Inhibition
COc1ccc(C=NN=c2cc(C)[nH]c3ccc(C)cc23)c2ccccc12.Cl	55%
N#Cc1ccc(-c2nc(CO)c(C(=O)NCCCCN3CCC(c4ccc5c(c4OCC(N)=O)CCCC5)CC3)s2)cc1	0%
CN(C)CCOc1cccc(NC(=O)Nc2ccc(-c3ccccc3)cc2)c1.O=C(O)C(F)(F)F	16%
CCN(CC)CCN(Cc1ccc(-c2ccc(C(F)(F)F)cc2)cc1)C(=O)Cn1c(SCc2ccc(F)c(F)c2F)nc(=O)c2c1CCC2.O=C(O)C(O)C(O)C(=O)O	96%
O=C(Nc1ccccc1)c1nn(CCCN2CCC(N3CCCC3)CC2)cc1-c1ccc(Cl)c(Cl)c1	98%
CN(C)CCCNc1ncnc2c1[nH]c1ccc(Br)cc12	19%
Cc1cc(OCC2CCN(c3ccc(C(=O)NC4CC4)cn3)CC2)ccc1F	95%
CCN(CC)CCNc1ccc(Nc2ccnc3cc4ccccc4cc23)cc1	99%
NC(=O)c1cccc(C(=O)Nc2cccc(-c3cccc(-c4nc5cc(F)ccc5[nH]4)c3)c2)c1	73%
O=C(Nc1cccc(-c2cccc(-c3nc4cc(C(F)(F)F)ccc4[nH]3)c2)c1)c1ccncc1	61%
Cc1cccc2nc(-c3cccc(-c4cccc(NC(=O)c5cnccc5C(F)(F)F)c4)c3)[nH]c12	47%
CCCCCCN1CCN(Cc2cccc(NC(=O)c3cc4ccccc4s3)c2)CC1.O=C(O)C(F)(F)F	68%
CCN(CCO)CCc1cccc(Nc2nccc(-c3c(-c4ccc(NC(=O)C(C)(C)C)cc4)nn4ccccc34)n2)c1.Cl	96%
CN(CCCNC(=S)NC12CC3CC(CC(C3)C1)C2)CCCNc1ccnc2cc(Cl)ccc12	98%
COc1ccc2nc3cc(Cl)ccc3c(NCCNCC(O)CO)c2n1.Cl (stereo unspecified)	100%
N#Cc1cccc(CN2CCCN(Cc3ccc(C(=O)Nc4ccc(Cl)cc4)cc3)CC2)c1.O=C(O)C(F)(F)F	21%
